# Laboratory results: ChEMBL document CHEMBL1157539, “Thousands of chemical starting points for antimalarial lead identification” (Nature, 2010)
# Key:
# Type in all cases: functional
# [1] = test system: Plasmodium falciparum; assay: GSK_TCMDC: Inhibition of Plasmodium falciparum 3D7 in whole red blood cells, using parasite LDH activity as an index of growth. Test compounds present at 2uM
# [2] = test system: Plasmodium falciparum; assay: GSK_TCMDC: Inhibition of Plasmodium falciparum Dd2 in whole red blood cells, using parasite LDH activity as an index of growth. Test compounds present at 2uM
# [3] = test system: HepG2; assay: GSK_TCMDC: Percent inhibition of human HepG2 cell line. Test compounds present at 10uM.
SMILES,Inhibition [1] [%],Inhibition [2] [%],Inhibition [3] [%]
Cc1ccc(CN2CCN(Cc3cccc(NC(=O)c4cccs4)c3)CC2)cc1C.O=C(O)C(F)(F)F,96,68,41
O=C(Nc1ccc(-c2ccc(-c3nc4cc(C(F)(F)F)ccc4[nH]3)cc2)cc1)Nc1ccc(F)c(F)c1F,99,100,39
COc1ccc(-c2cncc3ccc(C(=O)NCCCn4ccnc4)nc23)cc1,95,99,28
Cc1ccc(C)c(Cn2ccc3nc(N)nc(N)c32)c1,97,3,65
NC1CCCN(Cc2ccc(-c3ccc(-c4nc5ccccc5[nH]4)s3)cc2)C1.O=C(O)C(F)(F)F (stereo not given),100,99,40
COc1ccc(-c2cc(C(=O)N[C@@H](CC3CCCCC3)C(=O)NC3CCCc4ccccc43)ccc2O)cc1 (stereo not given in full),98,97,7
Br.Cc1ccc(OCCCCON2C(=N)N=C(N)NC2(C)C)cc1C,94,97,61
COc1ccc(CNC(=O)NC2CCN(c3ccnc(Nc4ccc(F)cc4)n3)CC2)cc1,87,4,16
Cc1[nH]cnc1-c1cccc(NC(=O)c2cc3ccccc3s2)c1,99,48,5
O=C(Nc1ccc(Br)cc1)c1cc(Br)ccc1NS(=O)(=O)c1cc(C(F)(F)F)cc(C(F)(F)F)c1,85,67,68
O=C(CCn1c2ccccc2c2ccccc21)NN=Cc1ccco1,96,0,6
Cc1cc(N[C@@H](Cc2ccccc2)C(=O)NCCOc2ccccc2)nc(NCC2CCCCC2)n1.O=C(O)C(F)(F)F,100,75,30
CC(=O)N(C)c1cccc(C(=O)Nc2cccc(-c3cccc(-c4nc5cc(C(F)(F)F)ccc5[nH]4)c3)c2)c1,97,41,49
COC(=O)c1cccc(CNCc2ccc(-c3cccc(-c4nc5cc(C(F)(F)F)ccc5[nH]4)c3)cc2)c1.O=C(O)C(F)(F)F,100,97,5
COc1ccc2c(c1C1CCN(CCCCNC(=O)c3ccc(-c4ccc(Cl)cn4)cc3)CC1)CCCC2,90,49,29
CC(C)(C)c1ccc2[nH]c(-c3ccc(/C=C/C(=O)NCc4ccc(Cl)c(Cl)c4)cc3)nc2c1,97,17,41
Cc1cc(N)c2cc(NC(=O)c3cccc4ccccc34)ccc2n1.Cl,98,13,18
Cc1cccc(-c2ccc(NC(=O)Nc3ccc4nccc(N5CCN(C)CC5)c4c3)cc2C)n1.Cl,100,95,4
CC(=O)Nc1nc(C(=O)Nc2cccc(-c3ccc4c(cnn4CC4CC4)c3)c2)cs1,95,67,16
O=C(c1ccc(-c2ccc(-c3nc4ccccc4[nH]3)s2)cc1)N1CCCCC1CN1CCC(O)C1 (stereo not given),84,55,18
COc1ccccc1Nc1nc(C)cc(NCc2ccc(-c3c(C)noc3C)cc2)n1,98,13,12
COc1cccc(NC(=O)NC2CCN(CCCCCNC(=O)/C=C/c3ccc(Cl)c(Cl)c3)CC2)c1,100,8,14
CN(CCN1CCC(c2c[nH]c3ccccc23)CC1)C(=O)OCCCCCNC(=O)/C=C/c1ccc(Cl)c(Cl)c1,95,44,39
CS(=O)(=O)NCCCNCc1ccc(-c2cccc(-c3nc4cc(F)ccc4[nH]3)c2)cc1.O=C(O)C(F)(F)F,98,1,15
COc1ccc2nccc([C@@H](O)CN3CCC(NC(=O)c4nc(Cl)c(Cl)c(N)c4Cl)CC3)c2c1.CS(=O)(=O)O,87,17,16
O=C(Cc1ccc[n+]([O-])c1)Nc1ccc(-c2cccc(-c3nc4cc(C(F)(F)F)ccc4[nH]3)c2)cc1,92,49,16
CCCNCc1ccc(-c2ccc(CN(Cc3cnc(C)cn3)C(=O)c3nn(-c4ccccc4)nc3C)cc2)nc1.O=C(O)C(F)(F)F,99,49,22
Cc1ccc(-n2cc(CNCCc3nc(C)c[nH]3)c(-c3ccc(F)cc3)n2)cc1,86,12,15
O=C(Nc1cccc(-c2nn3ncccc3c2-c2ccnc(Nc3ccccc3)n2)c1)c1c(F)cccc1F,98,96,51
COc1cc2s/c(=N\C(=O)c3cccc([N+](=O)[O-])c3)n(C)c2cc1OC,92,79,5
